Measurements reported in PubChem BioAssay (NCATS).
Results filed as inconclusive are left out. Where a call stands in place of a potency, no number is given. Active and inactive are the calls of the source. Calls come from the whole dose curve; as a rule, active = well fitted inhibition curve with a large enough effect; inconclusive = small, poorly fitted or top-dose-only effect; inactive = no such curve, though single readings can be large or run the other way.

Assay: Primary qHTS for inhibitors of nuclear receptor binding SET domain protein 2 (NSD2) in an RCH-ACV wild type WT cells (2C) (AID 1645877); note: nearly all actives have a fitted effect of over 70% in size
Details: RCH-ACV (leukaemia line) NSD2 WT (2C) viability, CellTiter-Glo, 72 h; series mostly up to 44.9 µM

Structure (SMILES) | Potency | activity change, negative = cell killing
C=C(C(=O)O)C1CC(OC(=O)CC(C)CC)C2(C)CCCC(=C)C2C1 (centres undefined) | inactive | 
COC(=O)[C@H](O)[C@H]1C(C)(C)[C@H](OC(C)=O)[C@@]2(O)C(=O)[C@]1(C)C1CC[C@]3(C)C(CC(=O)O[C@H]3c3ccoc3)[C@]13O[C@@H]32 (some centres undefined) | inactive | 
CC1C(=O)OCC2=CC[N+]3([O-])CCC(OC(=O)C(C)(O)C1(C)O)C23 (centres undefined) | inactive | 
COc1cc(C(CO)CO[C@@H]2O[C@H](CO)[C@@H](O)[C@H](O)[C@H]2O)ccc1O (some centres undefined) | inactive | 
CC(=O)O[C@@H]1C(=O)C(C)=C(CCC(C)CC(=O)O)[C@@]2(C)CCCC(C)(C)C12 (some centres undefined) | inactive | 
C[C@@H]1O[C@@H](O[C@H]2[C@H](OC(=O)[C@]34CCC(C)(C)C[C@H]3C3=CCC5[C@@]6(C)CC[C@H](O[C@@H]7O[C@H](CO[C@@H]8OC[C@H](O)[C@H](O)[C@H]8O[C@@H]8OC[C@@H](O)[C@H](O)[C@H]8O)[C@@H](O)[C@H](O)[C@H]7O)C(C)(C)C6CC[C@@]5(C)[C@]3(C)C[C@H]4O)O[C@H](CO)[C@@H](O)[C@@H]2O)[C@H](O[C@@H]2O[C@H](CO)[C@@H](O)[C@H](O)[C@H]2O)[C@H](O)[C@H]1O[C@@H]1OC[C@@H](O)[C@H](O[C@@H]2OC[C@@H](O)[C@H](O)[C@H]2O)[C@H]1O (some centres undefined) |  | 4.37% [at 4.96 µM] (inactive)
CC1=CCC[C@@H]2[C@@](C)(CCc3ccoc3)[C@H](C(=O)O)CC[C@@]12C | inactive | 
CC(C)(O)[C@@H]1CC[C@]2(CO)[C@@H](O)CC[C@](C)(O)[C@H]2[C@@H]1O[C@@H]1O[C@H](CO)[C@@H](O)[C@H](O)[C@H]1O | inactive | 
COCC1OC(n2cnc3c(=O)[nH]cnc32)C(O)C1O (centres undefined) | inactive | 
C[C@@H]1C(=O)O[C@H]2[C@H]1CC[C@@]1(C)C(=O)C=C[C@@](C)(O)[C@H]21 | inactive | 
CC(=O)O[C@H]1[C@H](O[C@H]2CC[C@]34C[C@]35CC[C@]3(C)[C@@H]([C@@]6(C)CC[C@@H](C(C)(C)O)O6)[C@@H](O)C[C@@]3(C)[C@@H]5C[C@H](O[C@@H]3O[C@H](CO)[C@@H](O)[C@H](O)[C@H]3O)[C@H]4C2(C)C)OC[C@@H](OC(C)=O)[C@@H]1O | inactive | 
C=C(C(=O)O)C1CC(O)C2(C)CCCC(C)(O)C2C1 (centres undefined) | inactive | 
C[C@@H]1O[C@@H](OC[C@H]2O[C@@H](OCc3ccccc3)[C@H](O)[C@@H](O)[C@@H]2O)[C@H](O)[C@H](O)[C@H]1O | inactive | 
COc1ccc(/C=C/C(=O)O[C@@H]2[C@@H](OC(C)=O)[C@@H](OC(C)=O)[C@H](O[C@H]3[C@@H]4C=CO[C@@H](O[C@@H]5O[C@H](CO)[C@@H](O)[C@H](O)[C@H]5O)[C@@H]4[C@@]4(CO)O[C@@H]34)O[C@H]2C)cc1 | inactive | 
C/C(=C\CCC(C)C1CC(O)C2(C)C3CCC4C(C)(C)C(OC5OCC(O)C(O)C5O)CCC45CC35CC(O)C12C)C(=O)O (centres undefined) | inactive | 
C=C1C[C@]23C[C@H]1CC[C@H]2[C@]1(C)CC[C@H](O)[C@@](C)(C(=O)O)[C@H]1[C@@H]3C(=O)O | inactive | 
CC1(C)CC[C@]2(C(=O)O)CC[C@]3(C)C(=CCC4[C@@]5(C)C(=O)C[C@H](O)[C@@](C)(CO)C5CC[C@]43C)[C@@H]2C1 (some centres undefined) | inactive | 
CC(C)(O)C1CC=C(C(=O)OC[C@H]2O[C@@H](OC(=O)C3=CCC(C(C)(C)O)CC3)[C@H](O)[C@@H](O)[C@@H]2O)CC1 (some centres undefined) | inactive | 
C[C@@H]1O[C@@H](O[C@H]2[C@H](OC(=O)[C@]34CCC(C)(C)C[C@H]3C3=CCC5[C@@]6(C)C[C@@H](O)[C@@H](O)[C@@](C)(CO)C6[C@H](O)C[C@@]5(C)[C@]3(C)CC4)OC[C@H](O)[C@@H]2O)[C@H](O)[C@H](O)[C@H]1O[C@@H]1OC[C@@H](O)[C@H](O[C@H]2O[C@H](C)[C@@H](O)[C@H](O)[C@@H]2O)[C@H]1O (some centres undefined) |  | -1.27% [at 9.23 µM] (inactive)
CC1=CCC[C@@H]2[C@](CCc3ccoc3)(C(=O)O)[C@H](C)CC[C@@]12C | inactive | 

Structure (SMILES) | Potency | activity change, negative = cell killing
Cc1occc(=O)c1O[C@@H]1O[C@H](COC(=O)CC(C)(O)CC(=O)O)[C@@H](O)[C@H](O)[C@H]1O (some centres undefined) | inactive | 
CC1=CC(=O)CC(C)(C)C1CO[C@@H]1O[C@H](CO)[C@@H](O)[C@H](O)[C@H]1O (some centres undefined) | inactive | 
CSCC1OC(n2cnc3c(N)ncnc32)C(O)C1O (centres undefined) | inactive | 
COC(=O)C1=COC(O[C@@H]2O[C@H](COC(=O)/C=C/c3ccc(O)cc3)[C@@H](O)[C@H](O)[C@H]2O)C2C(CO)=CCC12 (some centres undefined) | inactive | 
CC1OC(O[C@@H]2[C@@H](O)[C@H](OC(=O)[C@]34CCC(C)(C)C[C@H]3C3=CCC5[C@@]6(C)CC[C@H](O[C@@H]7O[C@H](C(=O)O)[C@@H](O)[C@H](O[C@@H]8OC[C@@H](O)[C@H](O)[C@H]8O)[C@H]7O[C@@H]7O[C@H](CO)[C@H](O)[C@H](O)[C@H]7O)[C@@](C)(C=O)C6CC[C@@]5(C)[C@]3(C)C[C@H]4O)O[C@H](C)[C@@H]2OC2OC(C)C(OC3OCC(O)C(O)C3O)C(O)C2O)C(O)C(O)C1O (some centres undefined) |  | -13.7% [at 9.23 µM] (inactive)
C#CCCCn1cc(-c2cccc3c2N[C@@H](C)CC(=O)N3)cn1 | inactive | 
COC1CC(O[C@H]2CC[C@@]3(C)C(=CC[C@]4(O)C3[C@H](O)[C@@H](O)[C@]3(C)[C@@H]([C@H](C)O)CC[C@@]34O)C2)OC(C)C1OC1CC(OC)C(OC2CC(OC)C(OC3OC(C)C(OC4OC(CO)C(O)C(O)C4O)C(OC)C3O)C(C)O2)C(C)O1 (some centres undefined) |  | -2.18% [at 9.23 µM] (inactive)
CC1=C2CC(C)(C)CC2C(O)C2=C(C1)C(=O)OC2O (centres undefined) | inactive | 
CCOC(=O)C(CCc1ccccc1)NC(C)C(=O)N1Cc2ccccc2CC1C(=O)O (centres undefined) | inactive | 
C/C=C(/C)C(=O)O[C@H]1C[C@]2(C)O[C@@H]2[C@@H](OC(C)=O)[C@@]2(C)CC[C@@](O)(C(C)C)[C@H]12 | inactive | 
COc1cc(C2CC(=O)Nc3c2cc(Br)c2ccccc32)cc(OC)c1OC (centres undefined) | inactive | 
C=C(C)[C@@H]1CC[C@]2(CO)CC[C@]3(C)[C@H](CC[C@@H]4[C@@]5(C)CC[C@H](O)C(C)(C)[C@@H]5CC[C@]43C)[C@@H]12 | inactive | 
O=C(/C=C/c1ccc(O)cc1)OCC1OC(O)C(OC2OC(CO)C(O)C(O)C2O)C(O)C1O (centres undefined) | inactive | 
CN(C)CCC[C@]1(c2ccc(F)cc2)OCc2cc(C#N)ccc21 | inactive | 
O=C(/C=C/c1ccc(O)c(O)c1)O[C@H]1[C@H](OC2CCCCC2O)O[C@H](CO)[C@@H](O)[C@@H]1O (some centres undefined) | inactive | 
CC(C)/C=C1/NC(=O)C(C(C)C)n2c1nc1c(O)cccc1c2=O (centres undefined) | inactive | 
C/C=C(\C)C(=O)OC[C@H]1O[C@H](O[C@H]2O[C@H](CO)[C@@H](O)[C@H](O)[C@H]2O[C@@H]2O[C@H](CO)[C@@H](O)[C@H](O)[C@H]2O)[C@H](O[C@@H]2O[C@H](CO)[C@@H](O)[C@H](O)[C@H]2O)[C@@H](O)[C@@H]1O | inactive | 
CC1=CCC(O)C2(C)CCC3C(C)C(=O)OC3C12 (centres undefined) | inactive | 
C[C@@H]1C[C@@H](O)[C@@]2(CO)C(CO)=CCC[C@@H]2[C@@]12C[C@@H](c1ccoc1)OC2=O | inactive | 
